Data as given in PubChem BioAssay (NCI).
This is part of a sample that, as a whole, favours compounds with a hit. Of some 79,000 tested, about 15% had one in any assay. A number with no mark means an inactive call. Active and inactive are the calls of the source. Cut-off read from the data, not from the text of the source: active = growth inhibition above about 70%; inactive = the rest.

Assay: NCI Yeast Anticancer Drug Screen. Data for the wt1 strain (AID 149);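 note: 0% = growth of vehicle-treated wt1 cultures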
Settings: S. cerevisiae wt1 strain (SPY 50644) growth inhibition, hits give high values
Procedure: Growth inhibition of yeast strains with defined genetic alterations is measured as a screen for potential anti-cancer activity. Selected strains with alterations in DNA damage repair or cell cycle control were exposed to compounds and growth inhibition was measured relative to vehicle treated controls. The strain used in this assay is wt1

| SMILES | growth inhibition (at 1.2 µM) [%] | growth inhibition (at 3.7 µM) [%] | growth inhibition (at 11.0 µM) | growth inhibition (at 33.0 µM) | growth inhibition (at 100.0 µM) |
| --- | --- | --- | --- | --- | --- |
| S=c1cn[nH]c2ccc(Br)cc12 | -5 | -6 | -11% | 1% | 43% |
| CCCCCCCCCCCCCC(=O)OC(C)CCC1CCCO1 (stereo not given) | -3 | -2 | -1% | -1% | -3% |
| Nc1cc(F)cc2c1-c1ccc(F)cc1C2 | -3 | -4 | -4% | 10% | 90% (active) |
| CC(=O)CC(=O)/C=C/c1cccs1 | -25 | -23 | -22% | -19% | 59% |
| COc1cc(NCc2ccc3nc(N)nc(N)c3c2C)cc(OC)c1OC | -1 | -4 | -6% | -7% | 1% |
| COc1ccc(N=N/C(=N\NC(=O)c2cc(Br)ccc2O)c2ccc(N(CCC#N)CCC#N)cc2OC)cc1 | 15 | 17 | 9% | 5% | 51% |
| COc1ccc(/C=C2\SC(=S)N(C=C3C(=O)NC(=S)NC3=O)C2=O)cc1OC | 4 | 6 | 25% | 79% (active) | 94% (active) |
| CCN1/C(=C/c2ccc3ccccc3[n+]2CC)C=Cc2ccccc21 | -13 | -12 | 75% (active) | 99% (active) | 99% (active) |
